As a reminder, the Inhibition is the drop in the measured response relative to a control, in per cent.

Among the data in ChEMBL document CHEMBL4513146, “CO-ADD screening of Karazin Kharkiv National University (Ukraine) compounds” are Inhibition values, retold here.

Measured potencies and affinities stand elsewhere.

One assay concerns Klebsiella pneumoniae. Conditions: Concentration 32 ug.mL-1;; ASSAY_TEST Inhibition of Bacterial Growth; detection method Absorption (OD600); MEDIA CAMHB; plate type 384well; NBS; CORNING #3640; time 18 hr.
The subject of the next assay is Candida albicans. Conditions: Concentration 32 ug.mL-1; ASSAY_TEST Inhibition of Fungal Growth; detection method Absorption (OD530).
A further assay has as its system Cryptococcus neoformans. Conditions: Concentration 32 ug.mL-1; ASSAY_TEST Inhibition of Fungal Growth; detection method Resazurin; Absorption (OD600-OD570); plate type 384well; NBS; CORNING #3640. On the technique in general: The colour change of resazurin is a common sign of viable cells or microbes.

For the molecule `Cc1ccc(NC(=O)Cn2nc3ccc(SCc4ccc(Cl)cc4)nn3c2=O)cc1C`, the Inhibition is 8.36% with Klebsiella pneumoniae, 3.97% in the assay on Candida albicans and -21.31% in the assay on Cryptococcus neoformans.

As for `O=c1n(Cc2ccc(Cl)cc2)nc2ccc(-c3ccccc3)nn12`, the Inhibition in the assay on Klebsiella pneumoniae is 18.04%; with Candida albicans, 2.75%; in the assay on Cryptococcus neoformans, -18.7%.

For `Cc1cc(C)cc(Nc2nc(C)cc3nn(CC(=O)Nc4ccc(C)c(F)c4)c(=O)n23)c1`, the Inhibition is listed as 19.17% in the assay with Klebsiella pneumoniae, 3.06% in the assay on Candida albicans and -10.1% with Cryptococcus neoformans.

For `Cc1cccc(NC(=O)Cn2nc3c4cc(-c5ccc(Cl)cc5)nn4ccn3c2=O)c1C`, the Inhibition in the assay with Klebsiella pneumoniae was 3.93%; in the assay on Candida albicans, 0.51%; in the assay on Cryptococcus neoformans it was -23.15%.

For the molecule `CCCCn1c(=O)c2sccc2n2c(CCC(=O)NCCC34CC5CC(CC(C5)C3)C4)nnc12`, the Inhibition in the assay with Klebsiella pneumoniae is recorded as 8.76%; in the assay with Candida albicans it was -0.35%; in the assay on Cryptococcus neoformans, -18.41%.

Regarding `O=C(Cn1nc2ccc(-c3ccccc3)nn2c1=O)N1CCN(c2ccc(F)cc2)CC1`, the Inhibition in the assay with Klebsiella pneumoniae is 3.94%; in the assay with Candida albicans, -0.37%; with Cryptococcus neoformans it was -5.73%.

On to `CC(C)c1nnc2c(=O)n(CC(=O)Nc3ccc(F)cc3F)c3ccccc3n12`, for which the Inhibition in the assay on Klebsiella pneumoniae is on record as 15.02%; with Candida albicans it was 0.81%; with Cryptococcus neoformans, -23.4%.

For the molecule `Cc1ccc(-c2nnc3c(=O)n(CC(=O)Nc4cc(C)cc(C)c4)c4ccccc4n23)cc1`, the Inhibition is reported as 11.28% in the assay on Klebsiella pneumoniae, -1.05% in the assay with Candida albicans and -21.63% in the assay with Cryptococcus neoformans.

For the molecule `CCOC(=O)c1ccc(NC(=O)Cn2nc3ccc(SC(C)(C)C)nn3c2=O)cc1`, the Inhibition in the assay on Klebsiella pneumoniae is reported as 7.26%; in the assay on Candida albicans, 5.28%; in the assay on Cryptococcus neoformans it was -37.99%.

For the molecule `O=S(=O)(c1cccn2cnnc12)N(Cc1cccc(Cl)c1)c1ccc(F)cc1`, the Inhibition in the assay on Klebsiella pneumoniae is listed as 7.99%; in the assay on Candida albicans it was -0.14%; in the assay with Cryptococcus neoformans, -8.04%.

As for `Cc1ccc(C)c(CSc2nnc3c(=O)n(-c4ccc(Br)cc4)ccn23)c1`, the Inhibition with Klebsiella pneumoniae is 7.74%; in the assay with Candida albicans, 3.39%; with Cryptococcus neoformans, -4.05%.

As to `Cc1ccc(-c2cc3c4nnc(CCC(=O)NCCCc5ccccc5)n4ccn3n2)cc1C`, the Inhibition in the assay with Klebsiella pneumoniae is listed as 12.56%; with Candida albicans, -0.09%; in the assay with Cryptococcus neoformans, -29.9%.

With `Cc1cccc(Sc2nccn3c(=O)n(CC(=O)Nc4ccc(Br)cc4C)nc23)c1`, the Inhibition is 8.64% with Klebsiella pneumoniae, 6.35% with Candida albicans and -17.23% with Cryptococcus neoformans.

For the molecule `CCCN(C)c1nccn2c(=O)n(CC(=O)Nc3cccc(Br)c3)nc12`, the Inhibition is 8.58% in the assay on Klebsiella pneumoniae, 1.99% with Candida albicans and -9.25% in the assay with Cryptococcus neoformans.

Take `CCCCn1c(=O)c2sccc2n2c(SCc3cccc(C(F)(F)F)c3)nnc12`: the Inhibition with Klebsiella pneumoniae was -0.52%; with Candida albicans, 0.84%; in the assay on Cryptococcus neoformans, -14.78%.

Regarding `CCc1nnc2c(S(=O)(=O)N(Cc3cccc(F)c3)c3ccccc3)cccn12`, the Inhibition is 10.23% in the assay with Klebsiella pneumoniae, 3.58% with Candida albicans and -7.54% in the assay with Cryptococcus neoformans.

With `Cc1ccc(-c2ccc3nn(CC(=O)Nc4c(C)cccc4C)c(=O)n3n2)cc1C`, the results for the Inhibition in the assay on Klebsiella pneumoniae, with Candida albicans and in the assay with Cryptococcus neoformans were -0.65%, -0.71% and -7.01%, respectively.

In the case of `COc1cccc(CNC(=O)CSc2nnc3c4cc(-c5ccc(C)cc5)nn4ccn23)c1`, the Inhibition in the assay with Klebsiella pneumoniae is listed as -13.2%; in the assay with Candida albicans, 4.52%; in the assay on Cryptococcus neoformans, -12.58%.

Consider `COc1ccc(-c2cc3c4nnc(SCC(=O)Nc5cccc(Cl)c5C)n4ccn3n2)cc1`, for which the Inhibition is recorded as -3.16% in the assay on Klebsiella pneumoniae, 6.33% in the assay with Candida albicans and -18.63% with Cryptococcus neoformans.

Consider `O=C(Cn1nc2c(SC3CCCCC3)nccn2c1=O)N1CCN(c2ccccc2)CC1`, for which the Inhibition is recorded as 7.42% in the assay with Klebsiella pneumoniae, 1.71% in the assay on Candida albicans and -1.45% with Cryptococcus neoformans.

Consider `O=c1c2nn(Cc3cccc([N+](=O)[O-])c3)c(=O)n2ccn1-c1ccccc1`, for which the Inhibition is given as 9.21% with Klebsiella pneumoniae, 0.04% in the assay with Candida albicans and -10.2% with Cryptococcus neoformans.

For `O=C(Cn1nc2c3c4c(sc3ncn2c1=O)CCCC4)NCCc1ccc(Cl)cc1`, the Inhibition is recorded as 9.47% in the assay with Klebsiella pneumoniae, 7.92% in the assay on Candida albicans and -14.7% in the assay on Cryptococcus neoformans.

Turning to `O=C(Cn1nc2c3cc(-c4ccc(Cl)cc4)nn3ccn2c1=O)Nc1ccc2c(c1)OCCO2`, the Inhibition with Klebsiella pneumoniae was 7.68%; with Candida albicans, -1.89%; in the assay with Cryptococcus neoformans, -18.54%.

As for `COc1ccc(Cl)cc1NC(=O)CSc1nc2ccccc2n2cnnc12`, the values for the Inhibition in the assay with Klebsiella pneumoniae, in the assay on Candida albicans and in the assay on Cryptococcus neoformans were 13.26%, 6.06% and -17.53%, respectively.

As for `CC(C)c1nnc2c(SCC(=O)Nc3ccc4c(c3)OCO4)nc3ccccc3n12`, the Inhibition in the assay with Klebsiella pneumoniae is listed as 4.73%; in the assay with Candida albicans, -0.7%; in the assay with Cryptococcus neoformans, -20.34%.

Take `CC(C)NC(=O)CCn1c(=O)c2cc(Cl)ccc2n2c(=O)n(CC#N)nc12`: the results for the Inhibition in the assay on Klebsiella pneumoniae, in the assay with Candida albicans and in the assay with Cryptococcus neoformans were 4.55%, 6.33% and -24.01%, respectively.

For the molecule `Cc1nc(-c2ccccc2)cc2nn(CC(=O)Nc3ccc4c(c3)OCO4)c(=O)n12`, the Inhibition in the assay with Klebsiella pneumoniae is given as 6.91%; in the assay with Candida albicans, 0.14%; in the assay with Cryptococcus neoformans, -7.69%.

As to `Cc1nnc2c(=O)n(CC(=O)Nc3ccccc3Cl)c3ccccc3n12`, the Inhibition with Klebsiella pneumoniae is listed as 0.78%; in the assay on Candida albicans, 1.36%; with Cryptococcus neoformans it was -5.67%.

On to `COc1ccc(-c2cc3c4nnc(SCC(=O)Nc5ccc(C)c(F)c5)n4ccn3n2)cc1`, for which the Inhibition in the assay with Klebsiella pneumoniae is given as 1.13%; with Candida albicans, 19.06%; with Cryptococcus neoformans it was -5.86%.

On to `O=C(Cn1nc2c(Oc3ccccc3)nccn2c1=O)Nc1ccccc1F`, for which the Inhibition is -3.78% in the assay with Klebsiella pneumoniae, -2.47% in the assay on Candida albicans and -4.07% in the assay with Cryptococcus neoformans.

On to `CCc1nnc2c(SCC(=O)Nc3cc(Cl)ccc3C)nc3ccccc3n12`, for which the values for the Inhibition in the assay with Klebsiella pneumoniae, with Candida albicans and with Cryptococcus neoformans were 15.39%, 3.09% and -9.04%, respectively.
